Data taken from PubChem BioAssay AID1851 (National Center for Advancing Translational Sciences (NCATS), 2009).
Screen size: about 16,000 compounds; about 5,100 (32%) were called active. Another 25% or so got no clear call; they are omitted. This is one part of the list. A number with no mark means an inactive call. Calls follow the shape of the dose curve; as a rule, active = well fitted curve in the direction sought with a large enough effect; inconclusive = small, poorly fitted or top-dose-only effect, or effect the other way; inactive = no such curve, though single readings can be large or run the other way.

biological target: Cytochrome P450 3A4 (Homo sapiens) (UniProt P08684); assay: Cytochrome panel assay with activity outcomes; settings: recombinant CYP, pro-luciferin dealkylation, luminescence, p450-cyp3a4; series mostly up to 57.1 µM; activity, negative = inhibition: at the top concentration
Sequence (P08684 whole entry, looked up): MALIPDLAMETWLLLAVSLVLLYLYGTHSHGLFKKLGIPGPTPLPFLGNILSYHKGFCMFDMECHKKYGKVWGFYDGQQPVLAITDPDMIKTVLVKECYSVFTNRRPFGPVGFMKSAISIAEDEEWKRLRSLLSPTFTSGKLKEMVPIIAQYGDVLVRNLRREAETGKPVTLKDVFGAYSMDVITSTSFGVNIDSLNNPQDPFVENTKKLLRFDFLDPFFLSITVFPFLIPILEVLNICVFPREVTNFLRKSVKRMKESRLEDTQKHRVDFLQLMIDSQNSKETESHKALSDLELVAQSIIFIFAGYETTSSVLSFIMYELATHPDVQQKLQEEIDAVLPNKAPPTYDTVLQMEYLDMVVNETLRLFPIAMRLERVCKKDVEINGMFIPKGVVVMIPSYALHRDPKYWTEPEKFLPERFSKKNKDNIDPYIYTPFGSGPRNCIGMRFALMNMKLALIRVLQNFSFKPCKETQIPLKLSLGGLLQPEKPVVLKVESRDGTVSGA
% is scaled to controls: 0 for no effect and ±100 for the full control effect.

Row | SMILES | activity, negative = inhibition | AC50
1 | Cc1ccccc1Oc1ccc(-c2nc(N)nc(N)n2)cc1 | 4.65% | 
2 | O=C(O)/C(=C\c1ccccc1)c1ccccc1 | -6.04% [at 11.4 µM] | 
3 | CCN(CC)c1ccc2c(Cl)cc(=O)oc2c1 |  | 25.1 µM (active)
4 | CCC(=S)/C=C1\Sc2ccc3ccccc3c2N1CCCS(=O)(=O)O | -15.7% | 
5 | COc1ccc(NC2=NC(=S)N(c3ccc(C)cc3)C23CCCCC3)cc1 | -24.1% | 
6 | COC(=O)C1=C(NC(=O)c2cccs2)CCS1 |  | 15.8 µM (active)
7 | CCOC(=O)c1cnc2cc(-c3ccc(C)cc3)nn2c1-c1ccccc1 |  | 20 µM (active)
8 | CN(Cc1ccccc1)C(=O)CC(c1ccccc1)c1cc(Cl)ccc1O (configuration not stated) |  | 14.1 µM (active)
9 | CCN(CC)C(=O)COc1ccc(S(=O)(=O)N2CCOCC2)cc1 | -4.69% [at 11.4 µM] | 
10 | CCOC(=O)c1sc(NC(=O)CSc2nc(C)cc(C)n2)c(C#N)c1C |  | 10 µM (active)
11 | Cn1c(=O)cc(SCC(=O)NCCCN2CCOCC2)c2ccc(Cl)cc21 |  | 7.94 µM (active)
12 | Cc1ccc(C2Nc3ccccc3C(=O)N2Cc2ccco2)cc1 (configuration not stated) |  | 14.1 µM (active)
13 | O=C1NCCN1Cc1ccccc1F |  | 15.8 µM (active)
14 | O=C(O)CSc1ccn(Cc2ccccc2)c1 | -1.15% [at 11.4 µM] | 
15 | COc1cccc(-c2nc(NCCNC(C)=O)c3ccccc3n2)c1 |  | 12.6 µM (active)
16 | COC(=O)C(C)Sc1ccc2nnc(-c3ccc(F)cc3)n2n1 (configuration not stated) | -17.6% | 
17 | O=C(NCc1cccc(C(F)(F)F)c1)c1cc(Cl)cc(Cl)c1 |  | 14.1 µM (active)
18 | N#Cc1cccc(NC(=O)N2CCCC3(CCN(C(=O)c4cc(C(F)(F)F)cc(C(F)(F)F)c4)CC3)C2)c1 |  | 10 µM (active)
19 | Cn1cc(C(=O)c2cccc(Cl)c2Cl)cc1C(=O)O | 10.6% | 

Row | SMILES | activity, negative = inhibition | AC50
20 | Nc1ccccc1S(N)(=O)=O | 3.31% [at 25.6 µM] | 
21 | CN(C)C(=O)c1ccc(-c2cncnc2NC2CCNCC2)cc1 | -16% | 
22 | C[C@@H]1CN2[C@H](c3ccc(Br)cc3)[C@H](C)CC[C@H]2C(=O)O1 | -28.2% [at 11.4 µM] | 
23 | O=C(CN1C(=O)C2C3C=CC(C3)C2C1=O)Nc1ccc2c(c1)OCCO2 (configuration not stated) |  | 25.1 µM (active)
24 | Cc1ccc(-c2cccc(OC(=O)c3ccccc3F)c2)cc1 | -10.7% | 
25 | c1csc(CNc2nc(-c3ccoc3)nc3ccccc23)c1 |  | 7.94 µM (active)
26 | Cn1c(=O)c(-c2cc(F)cc(F)c2)nc2cnc(N3CCOCC3)nc21 | 17.1% | 
27 | COC(=O)[C@@]1(Cc2ccc(OC)cc2)[C@H]2c3cc(C(=O)N4CCCC4)n(Cc4nc5ccccc5[nH]4)c3C[C@H]2CN1C(=O)c1ccccc1 |  | 2 µM (active)
28 | O=C(CCCN1C(=O)C2C3C=CC(C3)C2C1=O)N1CCN(c2ccccc2)CC1 (configuration not stated) |  | 0.794 µM (active)
29 | Oc1ccc(OCc2ccccc2)cc1 | -12.5% [at 25.6 µM] | 
30 | CCCCOC(=O)Nc1ccccc1C(=O)OC | 20.6% [at 11.4 µM] | 
31 | N#Cc1cc(-c2ccc(Cl)cc2)cnc1Sc1ccccc1 | -8.46% | 
32 | O=C(C1CCN(S(=O)(=O)c2cccc3nsnc23)CC1)N1CCn2c1nc1ccccc12 |  | 14.1 µM (active)
33 | COc1ccc(CCNC(=O)C2CCN(S(=O)(=O)N3CC(C)CC(C)C3)CC2)cc1OC (configuration not stated) |  | 7.08 µM (active)
34 | Cc1ccc(/C=C2\OC(=O)c3ccccc32)cc1 |  | 12.6 µM (active)
35 | Cc1cc(NC(=O)Nc2ccc3c(ccn3C)c2)sn1 |  | 12.6 µM (active)
36 | CC(C)NC(=O)COC(=O)c1cc(=O)[nH]c2ccccc12 | 1.83% [at 2.29 µM] | 
37 | Cc1ccccc1-c1cncnc1NC1CCNCC1 |  | 15.8 µM (active)
38 | Cc1cccc(-c2n[nH]c([N+](=O)[O-])n2)c1 | -5.58% [at 2.29 µM] | 

Row | SMILES | activity, negative = inhibition | AC50
39 | CC(=O)Nc1nnc(CCN2CCCCC2)s1 | 18% | 
40 | Cc1ccc(S(=O)(=O)/N=C(/Nc2c(C)n(C)n(-c3ccccc3)c2=O)c2ccc(Cl)cc2)cc1 |  | 3.16 µM (active)
41 | CCCOc1cccc(-c2cc(-c3n[nH]c(=S)n3CC)c3ccccc3n2)c1 |  | 10 µM (active)
42 | Nc1nc(=O)c2[nH]cnc2n1O | -2.96% [at 11.4 µM] | 
43 | CO[C@@H]1COC(=O)CCC[C@@H](C)[C@H](OC)COC(=O)CCC[C@H]1C | -19.8% [at 11.4 µM] | 
44 | O=S(=O)(Nc1ccc(Cc2ccncc2)cc1)c1ccc(Br)cc1 |  | 0.355 µM (active)
45 | O=C1C2=CC[C@@H]3C(=O)N(c4ccc(F)cc4F)C(=O)[C@H]3[C@H]2[C@H](O)[C@H]2O[C@H]12 | -21.3% [at 11.4 µM] | 
46 | CCCCCC(=O)N1CCCC(c2nc(-c3ccc(OC)cc3)no2)C1 (configuration not stated) |  | 7.08 µM (active)
47 | COc1ccc(-c2cnnc(CCCn3ccnc3-c3ccccc3)n2)cc1 |  | 6.31 µM (active)
48 | C/C(CC(=O)Nc1cc(Cl)ccc1Cl)=N\NC(N)=S |  | 14.1 µM (active)
49 | O=C(CNC(=O)c1ccc([N+](=O)[O-])cc1)c1ccccc1 | 0.889% | 
50 | O=C(C(NS(=O)(=O)c1cccs1)c1ccccc1)N1CCN(c2ccccc2)CC1 (configuration not stated) |  | 3.16 µM (active)
51 | O=C(O)[C@@H]1[C@@H]2C[C@H]([C@@H](Br)[C@H]2N2C(=O)CCC2=O)[C@@H]1C(=O)O | 2.42% [at 11.4 µM] | 
52 | N[C@@](CCc1ccccc1)(C(=O)O)c1ccccc1 | -0.157% [at 11.4 µM] | 
53 | Cc1cc(CNC(=O)[C@@H]2C[C@H]2[C@@H](NP(=O)(c2ccccc2)c2ccccc2)c2ccccc2)nn1C |  | 0.398 µM (active)
54 | CC(C)C(NC(=O)C1CCCCC1)C(=O)NC1CCN(Cc2ccccc2)CC1 (configuration not stated) | -4.32% | 
55 | CN(CC[C@@H](Oc1ccc(-c2ccccc2)cc1)c1ccc(F)cc1)CC(=O)O | -24.4% | 
56 | CC(=O)OC[C@H]1O[C@@H](O/N=C(\C)CCC(=O)OC[C@@H]2O[C@H](C#Cc3ccccc3)C=C[C@@H]2Oc2ccc(C)cc2)[C@H](OC(C)=O)[C@@H](OC(C)=O)[C@H]1OC(C)=O |  | 3.16 µM (active)
57 | Cc1c(Nc2cc(N3CCCC(C)C3)c3nonc3c2[N+](=O)[O-])c(=O)n(-c2ccccc2)n1C (configuration not stated) | -11.2% | 
